Hits are enriched below; roughly 31% of the tested compounds scored in any of these assays.
CYP2C19 act = activators of human cytochrome P450 2C19 | 96,000 tested, under 10 active | activation factor at 5 µM | AID 1025 | recombinant CYP2C19, luciferin-H EGE luminescence; stronger effect = higher value; 0 = fully inhibited enzyme, 1 = untreated enzyme;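 active = activation factor of at least 2 at 5 µM in the primary screen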;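 note: 0 = wells with 2.5 mM tranylcypromine and 1 = vehicle-only wells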
CYP2C19 inh = inhibitors of human CYP2C19 | hit rate 21% among 96,000 | inhibition, % at 5 µM | CYP2C19 Supersomes, luciferin-H EGE luminescence, 30 min | P33261;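 active = CYP2C19 inhibition above a set limit at 5 µM in the primary screen, cut at about 50% in these data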;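 note: plate controls were negative control wells for no effect and 2.5 mM tranylcypromine positive control for full effect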
CYP2C9 inhib = human CYP2C9 inhibition | inhibition, % at 5 µM | hit rate 20% among 96,000 | P11712 | CYP2C9 Supersomes, luciferin-H conversion, luminescence | AID 777;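 active = blocking of liver enzyme CYP2C9 beyond about 50% at 5 µM, limit read from the data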
Target sequence (P11712 whole entry, looked up): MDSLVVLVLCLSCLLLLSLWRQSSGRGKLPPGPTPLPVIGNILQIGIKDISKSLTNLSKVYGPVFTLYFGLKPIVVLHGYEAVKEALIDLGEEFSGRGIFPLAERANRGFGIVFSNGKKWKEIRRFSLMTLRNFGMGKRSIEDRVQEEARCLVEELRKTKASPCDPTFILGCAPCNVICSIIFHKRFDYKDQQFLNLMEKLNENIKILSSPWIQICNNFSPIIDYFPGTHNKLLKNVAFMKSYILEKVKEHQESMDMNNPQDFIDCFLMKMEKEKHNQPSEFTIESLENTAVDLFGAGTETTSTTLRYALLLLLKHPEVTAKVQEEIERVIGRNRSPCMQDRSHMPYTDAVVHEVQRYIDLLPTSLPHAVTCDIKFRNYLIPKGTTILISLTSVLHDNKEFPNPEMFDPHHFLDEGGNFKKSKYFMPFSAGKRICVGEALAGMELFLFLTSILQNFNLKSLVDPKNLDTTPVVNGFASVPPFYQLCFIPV
CYP2C9 activ = increases human cytochrome P450 2C9 activity; AID 1024; hit rate 1.4% among 96,000; activation factor at 5 µM; recombinant CYP2C9, luciferin-H conversion, luminescence; stronger effect = higher value; factor 1 = untreated enzyme, 0 = blocked; P11712;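 active = activation factor of 2 or more for CYP2C9 at a 5 µM dose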;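 note: 0 = sulfaphenazole-blocked wells and 1 = vehicle-only wells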
* = called active by the depositor.

SMILES | CYP2C19 act | CYP2C19 inh | CYP2C9 inhib | CYP2C9 activ
COc1cccc(-n2cnnn2)c1 | 1.1 | -8 | -11 | 1.1
Cc1cc(Cl)c(S(=O)(=O)N2CCSCC2)cc1OCC(=O)NC1CCCCC1 | 0.3 | 66* | 57* | 0.4
COC(=O)c1sccc1NC(=O)c1ccco1 | 1.1 | -9 | 2 | 1
COCCOC(=O)C1=C(C)NC2=C(C(=O)CC(C)(C)C2)C1c1ccc2c(c1)OCO2 (stereo not drawn) | 0.1 | 90* | 82* | 0.2
Cn1c(=O)oc2cc(S(=O)(=O)NCc3ccncc3)ccc21 | 0 | 98* | 81* | 0.2
CCCn1c2ccccc2c2nnc(SCC(=O)Nc3ncccn3)nc21 | 0.5 | 52* | 60* | 0.4
COc1cc(C=O)ccc1OCCOCCOc1cc(C)ccc1Cl | 0.5 | 50 | 52* | 0.5
Clc1ccccc1-c1nnc2sc(-c3ccc(Br)o3)nn12 | 0.2 | 80* | 47 | 0.5
CCn1c(SCC(=O)Nc2ccc3c(c2)OCO3)nc2c(c1=O)SC(C)C2 (stereo not drawn) | 0.3 | 69* | 84* | 0.2
COC(=O)C1=C(C)N(C2CCCC2)C(=O)C1(NC(C)=O)C(F)(F)F (stereo not drawn) | 1.2 | -19 | -17 | 1.2
CCCC(=O)N1CC2(C)CN(C(=O)CCC)CC(CCC)(C1)C2=O | 1.1 | -13 | -5 | 1.1
CCOC(=O)c1cccc(NC(=O)CCc2nc(-c3ccccc3F)no2)c1 | 0.9 | 7 | 17 | 0.8
COc1ccc(N(CC(=O)Nc2ccc3c(c2)OCCO3)S(=O)(=O)c2cccnc2)cc1 | 0.8 | 25 | 48 | 0.5
C=CCOC(=O)C1=C(C)Nc2nc3ccccc3n2C1c1ccncc1 (stereo not drawn) | 0.4 | 62* | 58* | 0.4
CC1(C)c2ccccc2N2CC(=O)NC21/C=C/c1ccco1 (stereo not drawn) | 0.8 | 25 | 11 | 0.9
CCOC(=O)C(CSCc1ccccc1)NC(=O)OC(C)(C)C (stereo not drawn) | 0.6 | 37 | 22 | 0.8
c1csc(CSc2nc3ccccc3s2)c1 | 0.6 | 45 | 9 | 0.9
Cc1csc(SCCn2c(N3CCCC3)nc3c2c(=O)[nH]c(=O)n3C)n1 | 0.7 | 27 | 42 | 0.6
O=C(NCCCNc1ccc(C(F)(F)F)cc1[N+](=O)[O-])c1ccc(Cl)cc1 | 1 | 1 | 11 | 0.9
COC(=O)Cn1c(SCc2ccccc2)nc2ccccc21 | 0.4 | 58* | 23 | 0.8
Cc1ccc2cccc(Oc3nnnn3-c3ccccc3)c2n1 | 0.1 | 95* | 1 | 1
COc1ccc(CN2CCOCC2)cc1OC | 0.9 | 5 | -4 | 1
Cc1cc2nnc(SCC(=O)OC(C)C)n2c2ccccc12 | 0.8 | 24 | -160 | 2.6*
COC(=O)CNC(=O)CSc1nnc(-c2ccc(OC)cc2)n1CC(C)C | 1.1 | -12 | -18 | 1.2
Cc1cccc(C(=O)N2CCC(n3nnc4cc(F)ccc43)CC2)c1 | 0.2 | 84* | 82* | 0.2
SMILES | CYP2C19 act | CYP2C19 inh | CYP2C9 inhib | CYP2C9 activ
COC(=O)c1ccc(CSc2nnc(-c3ccncc3)o2)o1 | 0.1 | 91* | 76* | 0.2
Cc1ccccc1OCC(=O)NCCN1CCCC1 | 1.1 | -6 | -6 | 1.1
CS(=O)(=O)N(CCc1ccccc1)CC(=O)NCC1CCCO1 (stereo not drawn) | 0.4 | 56* | 2 | 1
Cn1cccc1C(C(=O)NC1CCCCC1)N(C(=O)Cc1cccs1)C1CC1 (stereo not drawn) | 0.1 | 92* | 12 | 0.9
CC1(C)CC2(CC(C)(C)NC(=O)N2)NC(=O)N1 | 1.1 | -6 | -4 | 1
COc1ccc2[nH]c(C(=O)O)c(CCC(=O)O)c2c1 | 1 | 1 | 27 | 0.7
CCOC(=O)c1c(C)nc2sc3c(=O)n(-c4ccc(OC)cc4)nnc3c2c1-c1ccc(OC)cc1 | 0.7 | 31 | 26 | 0.7
O=C1OCC(c2ccccc2)=C1c1ccc(S(=O)(=O)N2CCOCC2)s1 | 0.9 | 10 | 24 | 0.8
CCc1ccc(OCC(=O)Nc2ncc3c(n2)CC(C)(C)CC3=O)cc1 | 0.9 | 6 | -6 | 1.1
Cc1cc(NS(=O)(=O)c2ccc(NC(=O)c3ccoc3C)cc2)nc(C)n1 | 0.9 | 5 | 24 | 0.8
O=C(Nc1ccc(F)c(F)c1)c1ccc2c(c1)OCO2 | 0.1 | 94* | 49 | 0.5
O=c1[nH]cnc2scc(-c3ccc(-c4ccccc4)cc3)c12 | 1 | -5 | -5 | 1
CCN(CC)CCCNC(=O)C1c2ccccc2C(=O)N1Cc1ccc(C)cc1 (stereo not drawn) | 1.2 | -16 | -10 | 1.1
CCOc1cccc(C(=O)Nc2ccccc2OC(F)F)c1 | 0.4 | 56* | 33 | 0.7
c1cncc(-c2nc(NCC3COc4ccccc4O3)c3ccccc3n2)c1 (stereo not drawn) | 0.5 | 49 | 88* | 0.1
